# Experimental data published in PubChem BioAssay AID808 (Columbia University Molecular Screening Center, 2007).
# The whole screen tested about 93,000 compounds, of which about 180 (0.19%) were called active. The sample as a whole holds a higher share of actives than the screen did. Values without a mark were called inactive.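 Rule for the calls: active = activation above the screen mean plus 3 SD, with well images confirming the hit on visual review (cut at about 28% in these data, passing the limit was not always enough); inconclusive = activation above that limit but images do not confirm it; inactive = activation not above that limit.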
# Experiment: enhancers of endothelial VCAM-1 upregulation by TNFa – imaging, HUVEC, TNFa stimulus, immunofluorescence, primary screen (AID 808);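 note: signal is the number of cytoplasmic VCAM-1 stained grains per positive cell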
# Details: HUVEC TNFa-stimulated VCAM-1 immunofluorescence, high-content imaging; at 2 µM; active compounds read high
row,Compound,activation
1,COC(=O)CN1C(=O)C2(C(C(=O)OC)=C(N)Oc3ccccc32)C2=C1CC(C)(C)CC2=O (stereo not given),33.9% (active)
2,CCOC(=O)C(O)(c1ccc(N)c(OC)c1)C(F)(F)F (stereo not given),-9.7%
3,CNC(=O)N(C)c1nnc(C(C)(C)C)s1,4.6%
4,O=C(NCC(c1cccnc1)N1CCN(c2ccccc2)CC1)Oc1ccccc1 (stereo not given),1.5%
5,c1cncc(CNC2=NCCC2)c1,-5.4%
